Assay outcomes (PubChem)
GPR151 activ – activates the human receptor GPR151; Q8TDV0; activation, % at 11.2 µM; 650,000 compounds, 1% hits; AID 1508602; PathHunter beta-arrestin GPR151 cells, luminescence; in the data active means activation above about 4.9%
FBW7 activator – activators of human E3 ligase FBW7; Q969H0; 650,000 compounds, 0.13% hits; AlphaScreen FBW7–phospho-cyclin E peptide binding, activator screen; normalized activity (activation), % at 26.1 µM; in the data active means normalized activity above about 1.9%;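 further: purified mutant Fbw7 with reduced substrate affinity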
TEAD-YAP block – TEAD-YAP interaction inhibition; HEK-TIYL cells, TEAD-Gal4/YAP UAS-luciferase luminescence; inhibition, % at 9.12 µM; 640,000 compounds, 1.4% hits; in the data active means inhibition above about 32%
MITF inh – blocks human microphthalmia-associated transcription factor; AlphaScreen MITF homodimerization, bead proximity signal; O75030; 650,000 compounds, 0.91% hits; inhibition, % at 2.6 µM; in the data active means inhibition above about 50%
Target sequence (O75030 whole entry, looked up): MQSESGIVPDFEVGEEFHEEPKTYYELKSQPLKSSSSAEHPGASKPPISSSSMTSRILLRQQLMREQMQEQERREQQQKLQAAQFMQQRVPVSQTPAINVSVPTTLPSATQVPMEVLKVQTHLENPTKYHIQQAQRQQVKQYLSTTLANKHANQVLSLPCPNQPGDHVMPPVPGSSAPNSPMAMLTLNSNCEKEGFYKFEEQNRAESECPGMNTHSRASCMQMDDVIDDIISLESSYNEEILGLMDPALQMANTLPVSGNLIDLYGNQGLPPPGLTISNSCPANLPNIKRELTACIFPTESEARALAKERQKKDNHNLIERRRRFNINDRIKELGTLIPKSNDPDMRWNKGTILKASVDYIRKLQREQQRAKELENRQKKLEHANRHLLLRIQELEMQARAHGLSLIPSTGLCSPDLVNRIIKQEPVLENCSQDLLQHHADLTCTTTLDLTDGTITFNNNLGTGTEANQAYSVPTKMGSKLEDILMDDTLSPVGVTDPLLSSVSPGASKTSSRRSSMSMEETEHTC
Hits are given with their value; n = inactive; ! = repeats disagree. Hits are enriched below; roughly 3.5% of the tested compounds scored in any of these assays.

SMILES	GPR151 activ	FBW7 activator	TEAD-YAP block	MITF inh
O=C(Nc1ccc(Br)cn1)c1ccccc1[N+](=O)[O-]	n	n	54	n
N#CC1=C(N)OC2=C(CCC/C2=C/c2ccoc2)C1c1ccoc1 (stereo not drawn)	n	n	n	58
CCOC(=O)c1sc(NC(=O)c2cc([N+](=O)[O-])ccc2Cl)nc1-c1ccccc1	n	n	39	n
CCOc1ccc(C(=O)NCC(=O)OCC(=O)c2c(C)[nH]c3ccccc23)cc1	n	2.1	n	n
Cc1cc(=O)oc2cc(NC(=O)c3cc([N+](=O)[O-])ccc3Cl)ccc12	n	n	n	n
O=C1CCCN1CCn1cnc2c(NCc3nc4ccccc4[nH]3)nc(Nc3ccc(-n4ccnc4)cc3)nc21	n	n	39	n
Cc1ccc(-c2ncn(-c3ccc(Nc4nccc(-c5ccc(N)nc5)n4)cc3)n2)cn1	n	5.4	41	n
CCOC(=O)c1ccc(NC(=O)c2ccc(Br)c(S(=O)(=O)N3CCCCC3)c2)cc1	n	n	49	n
Cc1ccc(N2C(=O)CC(Sc3nc(C)cc(C(F)(F)F)c3C#N)C2=O)cc1 (stereo not drawn)	n	n	n	n
CN1CCN(C(c2cccnc2)c2ccc3cccnc3c2O)CC1 (stereo not drawn)	n	n	n	n
CCOC(=O)C1CCN(C(=O)c2cnn3c(C(F)(F)F)cc(-c4ccc(OC)c(OC)c4)nc23)CC1	n	n	n	n
CC1=C(C(=O)Nc2ccccc2C)C(c2ccco2)C(C#N)=C(SCC(=O)Nc2cccc(Cl)c2C)N1 (stereo not drawn)	n	n	n	n
COc1cc(C=O)ccc1OCc1cccc(C(=O)O)c1	n	n	71	n
Cn1c(Nc2nc(NCc3nc4ccccc4[nH]3)c3ncn(-c4ccsc4)c3n2)nc2ccccc21	n	n	n	n
O=C(Nc1ccccc1C(=O)NCCc1ccccc1)c1ccccc1Cl	n	n	n	n
CCOC(=O)c1[nH]c(/C=N/NC(=O)c2ccncc2)c(C(=O)OCC)c1C	n	n	60	n
Cc1csc(NC(=O)c2cc3c(s2)CCC(C)C3)n1 (stereo not drawn)	n	n	74.4	n
CCC(Oc1ccccc1)C(=O)Nc1nn2c(-c3ccccc3)nnc2s1 (stereo not drawn)	n	n	n	n
CC(=O)c1c(C)[nH]c(C(=O)OCC(=O)Nc2ccc(F)c(Cl)c2)c1C	n	n	35	n
Oc1ccc(/C=N\Nc2nncc(-c3ccccc3)n2)cc1	n	n	n	n
O=c1c2cc(Cl)ccc2nc2ccc(N3CCCC3)nn12	n	n	n	n
COc1ccc(OC)c(S(=O)(=O)NCc2cccnc2)c1	n	n	n	n
O=S(=O)(Nc1ccc(S(=O)(=O)Nc2ccccc2)cc1)c1ccccc1	n	n	n	n
c1cc(Nc2ccc3nc[nH]c3c2)cc(Nc2ccc(N3CCOCC3)cc2)n1	n	n	n	n
COc1cccc(C(=O)Nc2ccc(Nc3cc(-n4cccn4)ncn3)cc2)c1	n	n	67.9	n
SMILES	GPR151 activ	FBW7 activator	TEAD-YAP block	MITF inh
C=CCNC(=O)/C(C#N)=C/c1c(Oc2ccccc2Cl)nc2ccccn2c1=O	n	n	n	n
Oc1ccc(C2=Nn3c(nnc3-c3ccc(Br)cc3)SC2)cc1O	n	n	65.7	n
CC1=C(C(=O)Nc2ccc(Cl)cc2)C(c2ccco2)C(C#N)=C(SCC(=O)Nc2ccc(Br)cc2)N1 (stereo not drawn)	n	n	n	n
Cc1ccc(C(=O)O)cc1NC(=O)Nc1ccc([N+](=O)[O-])cc1	n	n	n	n
CCCCNc1ncnc2scc(-c3ccccc3)c12	n	n	56	n
CCc1c(C#N)c(N)nc(SCC#N)c1C#N	n	2.3	n	n
Cc1ccc(N2C(=O)CC(Sc3nc(C)cc(C)n3)C2=O)cc1 (stereo not drawn)	n	n	n	n
CCOc1ccc(NC(=O)C2=C(C)NC(=O)NC2c2ccccc2Br)cc1 (stereo not drawn)	n	n	n	n
CCN1C(=O)C2C(c3ccc(O)c(OC)c3)NC(C)(C(=O)OC)C2C1=O (stereo not drawn)	n	n	45	n
COc1cc(CN2CCCC2)c([N+](=O)[O-])cc1OC	n	n	n	n
COc1cccc2cc(C(=O)NCc3cccc(Cl)c3)c(=Nc3ccc(C(=O)O)cc3)oc12	n	n	34.6	n
O=C(Nc1cc(-c2ccncc2)c[nH]c1=O)C1Cc2c(ccc3ccccc23)O1 (stereo not drawn)	n	n	33	n
O=C(O)c1ccc(-n2ccnc2)c([N+](=O)[O-])c1	n	n	n	n
CC[n+]1c(C)n(CCCS(=O)(=O)O)c2cc(C#N)ccc21	n	n	n	n
CCC(C)c1ccc(NS(=O)(=O)c2c(C)cc(C)cc2C)cc1 (stereo not drawn)	n	n	n	n
CNC(=O)/C(C#N)=C/c1cc(C)n(-c2ccc(F)cc2)c1C	n	n	71	n
CC(=O)NC(c1ccccc1F)c1ccc2cccnc2c1O (stereo not drawn)	n	n	84	n
CCN(CC)c1ccc(/C=C(/C#N)C(=O)Nc2ccc(O)cc2)cc1	n	n	39.9	n
O=C(CCCOc1ccc(Cl)cc1Cl)Nc1ccc(F)cc1F	n	n	n	n
O=C(Nc1nc2ccccc2s1)c1ccc(N2C(=O)CCC2=O)cc1	n	n	n	n
COc1cc(-c2cnc3c(NCc4cccnc4)nccn23)cc(OC)c1OC	n	n	39	n
O=C(Nc1ccc(Cl)cc1)c1cc(S(=O)(=O)NCc2ccccc2Cl)ccc1F	n	n	n	n
O=C1NC(=S)S/C1=C\c1ccc(-c2ccc(C(=O)O)cc2)o1	n	n	n	n
Cc1ccccc1NC(=O)COc1ccc(Br)cc1C=O	n	n	45	n
CN=c1scc(-c2ccc3c(c2)NC(=O)CO3)n1/N=C/c1cccs1	n	n	n	n
SMILES	GPR151 activ	FBW7 activator	TEAD-YAP block	MITF inh
CC1(c2ccccc2)NC(=O)N(Cc2ccccc2C#N)C1=O (stereo not drawn)	n	n	n	n
COc1cccc(/C=N/NC(=O)c2cccc(NC(=O)c3ccccc3F)c2)c1O	n	n	64	n
COc1ccc(/C=N/NC(=O)COc2ccc(Cl)cc2)c(OC)c1	n	n	n	n
c1cn(-c2ccc(Nc3nc(Nc4ccc5c(c4)OCO5)c4ncn(-c5ccsc5)c4n3)cc2)cn1	n	n	52.6	n
Cc1cc(C)c2c(N)c(C(=O)Nc3ccccc3)sc2n1	n	n	n	n
CC(=O)Oc1ccc(C(=O)O/N=C(\N)c2ccncc2)cc1	n	n	32	n
O=C(O)c1ccc(NC(=O)c2ccc(Cl)cc2Cl)cc1	n	n	45	n
O=C(Nc1ccc2oc(-c3ccc4ccccc4c3)nc2c1)c1cccc(Cl)c1Cl	n	1.9	n	n
Oc1cccnc1NC(c1ccccc1F)c1ccc2cccnc2c1O (stereo not drawn)	n	n	36	n
CCCCc1nc2ccccc2c(=O)n1NC(=O)c1c(O)c2ccccc2n(CC)c1=O	n	n	n	n
O=C1NC(=O)N(Cc2ccco2)C(=O)/C1=C\C=C\c1ccccc1	n	n	n	54
CCc1ccccc1NC(=O)c1noc2c1COc1ccccc1-2	n	n	n	n
O=C(NCC(O)c1ccc([N+](=O)[O-])cc1)c1ccco1 (stereo not drawn)	n	n	n	n
COc1cc([N+](=O)[O-])ccc1N/C=C/C(=O)c1ccccc1	n	n	71	n
COc1ccc(C(=O)[C@@H]2[C@@H](c3cccs3)C(C#N)(C#N)[C@H]3C=Cc4ccccc4N23)cc1	n	n	55	n
Cn1cc(-c2ccc3cnc(Nc4ccc(-n5cnc(N6CCOCC6)n5)cc4)cc3c2)cn1	n	n	83	n
